Assay results: article PMC11006913
Residue numbers refer to the chain shown, from its start.

What was measured:
Experiment in all cases: PBM; 200 nM protein, PBS
Settings in all cases: dsDNA, one strand shown
HOXB9 [1] = molecular target: HOXB9 (Homo sapiens, UniProt P17482 171-250, T197M)
HOXC10 [2] = molecular target: HOXC10 (Homo sapiens, UniProt Q9NYD6 254-340)
ALX4 = ALX4 (Homo sapiens, UniProt Q9H161 200-286, Q225E)
HOXB9 [3] = molecular target: HOXB9 (Homo sapiens, UniProt P17482 171-250)
Sequence of HOXB9 (Homo sapiens, UniProt P17482 171-250) (P17482 171-250): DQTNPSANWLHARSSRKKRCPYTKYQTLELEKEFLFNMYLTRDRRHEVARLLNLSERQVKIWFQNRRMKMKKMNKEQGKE

HOXD13 [4] = molecular target: HOXD13 (Homo sapiens, UniProt P35453 263-343, T313R)
Sequence of HOXD13 (Homo sapiens, UniProt P35453 263-343, T313R) (P35453 263-343 T313R): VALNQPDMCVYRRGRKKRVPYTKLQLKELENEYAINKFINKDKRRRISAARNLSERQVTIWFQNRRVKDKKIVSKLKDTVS

HOXD13 [5] = molecular target: HOXD13 (Homo sapiens, UniProt P35453 263-343)
Sequence of HOXD13 (Homo sapiens, UniProt P35453 263-343) (P35453 263-343): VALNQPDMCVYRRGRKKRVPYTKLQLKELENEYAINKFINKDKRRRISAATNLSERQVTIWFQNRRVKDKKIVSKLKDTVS

HOXC10 [6] = molecular target: HOXC10 (Homo sapiens, UniProt Q9NYD6 254-340, K271E)
Sequence of HOXC10 (Homo sapiens, UniProt Q9NYD6 254-340, K271E) (Q9NYD6 254-340 K271E): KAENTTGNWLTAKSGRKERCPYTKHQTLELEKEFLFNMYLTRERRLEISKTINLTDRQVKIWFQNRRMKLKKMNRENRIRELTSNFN

HOXD13 [7] = molecular target: HOXD13 (Homo sapiens, UniProt P35453 263-343, T313A)
Sequence of HOXD13 (Homo sapiens, UniProt P35453 263-343, T313A) (P35453 263-343 T313A): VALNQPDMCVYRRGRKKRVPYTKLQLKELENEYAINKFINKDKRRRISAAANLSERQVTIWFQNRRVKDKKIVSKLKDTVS

HOXB9 [8] = molecular target: HOXB9 (Homo sapiens, UniProt P17482 171-250, R186Q)
Sequence of HOXB9 (Homo sapiens, UniProt P17482 171-250, R186Q) (P17482 171-250 R186Q): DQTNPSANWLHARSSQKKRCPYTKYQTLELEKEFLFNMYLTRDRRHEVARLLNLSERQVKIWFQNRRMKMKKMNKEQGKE

HOXC9 [9] = molecular target: HOXC9 (Homo sapiens, UniProt P31274 178-260, R222W)
Sequence of HOXC9 (Homo sapiens, UniProt P31274 178-260, R222W) (P31274 178-260 R222W): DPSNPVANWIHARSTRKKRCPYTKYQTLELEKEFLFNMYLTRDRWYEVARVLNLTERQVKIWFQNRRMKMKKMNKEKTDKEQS

PAX4 [10] = molecular target: T1, PAX4 (Homo sapiens, UniProt O43316 9-242, R200K)
T1 sequence: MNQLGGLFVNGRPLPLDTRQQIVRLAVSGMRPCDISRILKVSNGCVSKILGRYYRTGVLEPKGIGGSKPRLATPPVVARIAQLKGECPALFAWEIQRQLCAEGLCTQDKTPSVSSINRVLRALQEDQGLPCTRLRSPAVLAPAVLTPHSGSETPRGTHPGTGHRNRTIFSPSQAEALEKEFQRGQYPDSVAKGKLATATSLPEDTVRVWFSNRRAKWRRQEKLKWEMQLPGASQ

PAX4 [11] = molecular target: T2, PAX4 (Homo sapiens, UniProt O43316 9-242)
T2 sequence: T1 sequence with K192R

PAX4 [12] = molecular target: T3, PAX4 (Homo sapiens, UniProt O43316 9-242, R200Q)
T3 sequence: T1 sequence with K192Q

PAX4 [13] = molecular target: T4, PAX4 (Homo sapiens, UniProt O43316 9-242, F177V)
T4 sequence: T1 sequence with F169V, K192R

PAX4 [14] = molecular target: T5, PAX4 (Homo sapiens, UniProt O43316 9-242, F177Y)
T5 sequence: T1 sequence with F169Y, K192R

PAX4 [15] = molecular target: T6, PAX4 (Homo sapiens, UniProt O43316 9-242, R227W)
T6 sequence: T1 sequence with K192R, R219W

HOXB6 [16] = molecular target: HOXB6 (Homo sapiens, UniProt P17509 132-218, K202E)
Sequence of HOXB6 (Homo sapiens, UniProt P17509 132-218, K202E) (P17509 132-218 K202E): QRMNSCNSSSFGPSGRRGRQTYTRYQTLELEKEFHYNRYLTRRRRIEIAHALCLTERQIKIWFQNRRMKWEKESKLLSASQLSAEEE

NKX2-6 = molecular target: T7, NKX2-6 (Homo sapiens, UniProt A6NCS4 118-204, R150C)
T7 sequence: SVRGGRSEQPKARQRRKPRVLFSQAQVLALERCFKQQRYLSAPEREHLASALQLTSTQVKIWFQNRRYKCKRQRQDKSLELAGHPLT

HOXB6 [17] = molecular target: HOXB6 (Homo sapiens, UniProt P17509 132-218)
Sequence of HOXB6 (Homo sapiens, UniProt P17509 132-218) (P17509 132-218): as the sequence (P17509 132-218 K202E) above, with E71K counted along it

HOXC9 [18] = molecular target: HOXC9 (Homo sapiens, UniProt P31274 178-260, K195R)
Sequence of HOXC9 (Homo sapiens, UniProt P31274 178-260, K195R) (P31274 178-260 K195R): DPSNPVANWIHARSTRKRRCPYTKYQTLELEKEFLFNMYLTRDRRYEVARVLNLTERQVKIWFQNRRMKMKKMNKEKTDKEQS

HOXC9 [19] = molecular target: HOXC9 (Homo sapiens, UniProt P31274 178-260)
Sequence of HOXC9 (Homo sapiens, UniProt P31274 178-260) (P31274 178-260): as the sequence (P31274 178-260 R222W) above, with W45R counted along it

HOXC9 [20] = molecular target: HOXC9 (Homo sapiens, UniProt P31274 178-260, R193K)
Sequence of HOXC9 (Homo sapiens, UniProt P31274 178-260, R193K) (P31274 178-260 R193K): as the sequence (P31274 178-260 R222W) above, with R16K, W45R counted along it

ALX3 [21] = molecular target: ALX3 (Homo sapiens, UniProt O95076 139-225, N203Q)
Sequence of ALX3 (Homo sapiens, UniProt O95076 139-225, N203Q) (O95076 139-225 N203Q): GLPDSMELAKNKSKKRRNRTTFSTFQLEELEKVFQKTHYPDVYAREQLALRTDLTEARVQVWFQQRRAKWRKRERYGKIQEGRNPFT

ALX3 [22] = molecular target: ALX3 (Homo sapiens, UniProt O95076 139-225)
Sequence of ALX3 (Homo sapiens, UniProt O95076 139-225) (O95076 139-225): as the sequence (O95076 139-225 N203Q) above, with Q65N counted along it

ALX3 [23] = molecular target: ALX3 (Homo sapiens, UniProt O95076 139-225, L168Q)
Sequence of ALX3 (Homo sapiens, UniProt O95076 139-225, L168Q) (O95076 139-225 L168Q): as the sequence (O95076 139-225 N203Q) above, with L30Q, Q65N counted along it

ALX3 [24] = molecular target: ALX3 (Homo sapiens, UniProt O95076 139-225, L168V)
Sequence of ALX3 (Homo sapiens, UniProt O95076 139-225, L168V) (O95076 139-225 L168V): as the sequence (O95076 139-225 N203Q) above, with L30V, Q65N counted along it

ALX3 [25] = molecular target: ALX3 (Homo sapiens, UniProt O95076 139-225, N203S)
Sequence of ALX3 (Homo sapiens, UniProt O95076 139-225, N203S) (O95076 139-225 N203S): as the sequence (O95076 139-225 N203Q) above, with Q65S counted along it

HOXA2 [26] = molecular target: HOXA2 (Homo sapiens, UniProt O43364 129-215, R185T)
Sequence of HOXA2 (Homo sapiens, UniProt O43364 129-215, R185T) (O43364 129-215 R185T): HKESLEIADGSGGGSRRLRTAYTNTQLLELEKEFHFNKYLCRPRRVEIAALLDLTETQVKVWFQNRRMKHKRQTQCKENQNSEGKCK

HOXA2 [27] = molecular target: HOXA2 (Homo sapiens, UniProt O43364 129-215, R185K)
Sequence of HOXA2 (Homo sapiens, UniProt O43364 129-215, R185K) (O43364 129-215 R185K): as the sequence (O43364 129-215 R185T) above, with T57K counted along it

HOXA2 [28] = molecular target: HOXA2 (Homo sapiens, UniProt O43364 129-215, Y150S)
Sequence of HOXA2 (Homo sapiens, UniProt O43364 129-215, Y150S) (O43364 129-215 Y150S): as the sequence (O43364 129-215 R185T) above, with Y22S, T57R counted along it

HOXA2 [29] = molecular target: HOXA2 (Homo sapiens, UniProt O43364 129-215)
Sequence of HOXA2 (Homo sapiens, UniProt O43364 129-215) (O43364 129-215): as the sequence (O43364 129-215 R185T) above, with T57R counted along it

Sequence of HOXB9 (Homo sapiens, UniProt P17482 171-250, T197M) (P17482 171-250 T197M): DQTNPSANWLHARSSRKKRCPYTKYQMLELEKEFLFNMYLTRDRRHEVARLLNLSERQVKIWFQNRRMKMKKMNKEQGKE
Sequence of ALX4 (Q9H161 200-286 Q225E): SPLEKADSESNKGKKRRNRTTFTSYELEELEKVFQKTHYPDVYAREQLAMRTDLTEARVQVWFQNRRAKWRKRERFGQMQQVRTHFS
Sequence of HOXC10 (Homo sapiens, UniProt Q9NYD6 254-340) (Q9NYD6 254-340): as the sequence (Q9NYD6 254-340 K271E) above, with E18K counted along it

## TCAATAAA
HOXB9 [1]
  binding signal: 9.75 upbm affinity estimate (log intensity, higher = more binding, comparable within an allelic series)
HOXC10 [2]
  binding signal: 12.2 upbm affinity estimate (log intensity, higher = more binding, comparable within an allelic series)
ALX4
  binding signal: 11.2 upbm affinity estimate (log intensity, higher = more binding, comparable within an allelic series)
HOXB9 [3]
  binding signal: 11.8 upbm affinity estimate (log intensity, higher = more binding, comparable within an allelic series)
HOXD13 [4]
  binding signal: 11 upbm affinity estimate (log intensity, higher = more binding, comparable within an allelic series)
HOXD13 [5]
  binding signal: 12 upbm affinity estimate (log intensity, higher = more binding, comparable within an allelic series)
HOXC10 [6]
  binding signal: 11.6 upbm affinity estimate (log intensity, higher = more binding, comparable within an allelic series)
HOXD13 [7]
  binding signal: 11.7 upbm affinity estimate (log intensity, higher = more binding, comparable within an allelic series)
HOXB9 [8]
  binding signal: 11.5 upbm affinity estimate (log intensity, higher = more binding, comparable within an allelic series)
HOXC9 [9]
  binding signal: 11.3 upbm affinity estimate (log intensity, higher = more binding, comparable within an allelic series)

## CCCGCGGC
HOXB9 [1]
  binding signal: 8.53 upbm affinity estimate (log intensity, higher = more binding, comparable within an allelic series)
PAX4 [10]
  binding signal: 9.28 upbm affinity estimate (log intensity, higher = more binding, comparable within an allelic series)
PAX4 [11]
  binding signal: 9.32 upbm affinity estimate (log intensity, higher = more binding, comparable within an allelic series)
HOXB9 [3]
  binding signal: 8.39 upbm affinity estimate (log intensity, higher = more binding, comparable within an allelic series)
PAX4 [12]
  binding signal: 9.34 upbm affinity estimate (log intensity, higher = more binding, comparable within an allelic series)
PAX4 [13]
  binding signal: 9.09 upbm affinity estimate (log intensity, higher = more binding, comparable within an allelic series)
PAX4 [14]
  binding signal: 9.18 upbm affinity estimate (log intensity, higher = more binding, comparable within an allelic series)
HOXB9 [8]
  binding signal: 8.48 upbm affinity estimate (log intensity, higher = more binding, comparable within an allelic series)
PAX4 [15]
  binding signal: 9.24 upbm affinity estimate (log intensity, higher = more binding, comparable within an allelic series)

## AGGCCTGG
HOXB9 [1]
  binding signal: 8.45 upbm affinity estimate (log intensity, higher = more binding, comparable within an allelic series)
HOXB6 [16]
  binding signal: 8.94 upbm affinity estimate (log intensity, higher = more binding, comparable within an allelic series)
HOXB9 [3]
  binding signal: 8.43 upbm affinity estimate (log intensity, higher = more binding, comparable within an allelic series)
NKX2-6
  binding signal: 9.48 upbm affinity estimate (log intensity, higher = more binding, comparable within an allelic series)
HOXB9 [8]
  binding signal: 8.44 upbm affinity estimate (log intensity, higher = more binding, comparable within an allelic series)
HOXB6 [17]
  binding signal: 8.97 upbm affinity estimate (log intensity, higher = more binding, comparable within an allelic series)

## CCATAAAC
HOXB9 [1]
  binding signal: 9.33 upbm affinity estimate (log intensity, higher = more binding, comparable within an allelic series)
HOXC9 [18]
  binding signal: 12.4 upbm affinity estimate (log intensity, higher = more binding, comparable within an allelic series)
HOXB9 [3]
  binding signal: 11.8 upbm affinity estimate (log intensity, higher = more binding, comparable within an allelic series)
HOXC9 [19]
  binding signal: 12.6 upbm affinity estimate (log intensity, higher = more binding, comparable within an allelic series)
HOXD13 [4]
  binding signal: 10.8 upbm affinity estimate (log intensity, higher = more binding, comparable within an allelic series)
HOXC9 [20]
  binding signal: 12.5 upbm affinity estimate (log intensity, higher = more binding, comparable within an allelic series)
HOXD13 [5]
  binding signal: 12.1 upbm affinity estimate (log intensity, higher = more binding, comparable within an allelic series)
HOXC10 [6]
  binding signal: 11.3 upbm affinity estimate (log intensity, higher = more binding, comparable within an allelic series)
HOXD13 [7]
  binding signal: 11.8 upbm affinity estimate (log intensity, higher = more binding, comparable within an allelic series)
HOXB9 [8]
  binding signal: 11.5 upbm affinity estimate (log intensity, higher = more binding, comparable within an allelic series)
HOXC9 [9]
  binding signal: 10.8 upbm affinity estimate (log intensity, higher = more binding, comparable within an allelic series)

## CCCGATGC
HOXB9 [1]
  binding signal: 8.47 upbm affinity estimate (log intensity, higher = more binding, comparable within an allelic series)
HOXC9 [18]
  binding signal: 9.5 upbm affinity estimate (log intensity, higher = more binding, comparable within an allelic series)
HOXB9 [3]
  binding signal: 8.13 upbm affinity estimate (log intensity, higher = more binding, comparable within an allelic series)
HOXC9 [19]
  binding signal: 9.57 upbm affinity estimate (log intensity, higher = more binding, comparable within an allelic series)
HOXD13 [4]
  binding signal: 9.52 upbm affinity estimate (log intensity, higher = more binding, comparable within an allelic series)
HOXC9 [20]
  binding signal: 9.49 upbm affinity estimate (log intensity, higher = more binding, comparable within an allelic series)
HOXD13 [5]
  binding signal: 9.47 upbm affinity estimate (log intensity, higher = more binding, comparable within an allelic series)
HOXD13 [7]
  binding signal: 9.71 upbm affinity estimate (log intensity, higher = more binding, comparable within an allelic series)
HOXB9 [8]
  binding signal: 8.19 upbm affinity estimate (log intensity, higher = more binding, comparable within an allelic series)
HOXC9 [9]
  binding signal: 9.68 upbm affinity estimate (log intensity, higher = more binding, comparable within an allelic series)

## AATATAAT
HOXB9 [1]
  binding signal: 9.96 upbm affinity estimate (log intensity, higher = more binding, comparable within an allelic series)
HOXB6 [16]
  binding signal: 10 upbm affinity estimate (log intensity, higher = more binding, comparable within an allelic series)
ALX3 [21]
  binding signal: 8.52 upbm affinity estimate (log intensity, higher = more binding, comparable within an allelic series)
PAX4 [13]
  binding signal: 10.7 upbm affinity estimate (log intensity, higher = more binding, comparable within an allelic series)
ALX3 [22]
  binding signal: 11.4 upbm affinity estimate (log intensity, higher = more binding, comparable within an allelic series)
ALX3 [23]
  binding signal: 9.35 upbm affinity estimate (log intensity, higher = more binding, comparable within an allelic series)
ALX3 [24]
  binding signal: 9.24 upbm affinity estimate (log intensity, higher = more binding, comparable within an allelic series)
ALX3 [25]
  binding signal: 8.65 upbm affinity estimate (log intensity, higher = more binding, comparable within an allelic series)

## CCCCCAGA
HOXB9 [1]
  binding signal: 8.56 upbm affinity estimate (log intensity, higher = more binding, comparable within an allelic series)
HOXC9 [18]
  binding signal: 9.67 upbm affinity estimate (log intensity, higher = more binding, comparable within an allelic series)
HOXB9 [3]
  binding signal: 8.41 upbm affinity estimate (log intensity, higher = more binding, comparable within an allelic series)
HOXC9 [19]
  binding signal: 9.59 upbm affinity estimate (log intensity, higher = more binding, comparable within an allelic series)
HOXC9 [20]
  binding signal: 9.69 upbm affinity estimate (log intensity, higher = more binding, comparable within an allelic series)
HOXB9 [8]
  binding signal: 8.47 upbm affinity estimate (log intensity, higher = more binding, comparable within an allelic series)
HOXC9 [9]
  binding signal: 9.54 upbm affinity estimate (log intensity, higher = more binding, comparable within an allelic series)

## AGGCCCCC
HOXB9 [1]
  binding signal: 8.34 upbm affinity estimate (log intensity, higher = more binding, comparable within an allelic series)
PAX4 [10]
  binding signal: 9.04 upbm affinity estimate (log intensity, higher = more binding, comparable within an allelic series)
PAX4 [11]
  binding signal: 9.05 upbm affinity estimate (log intensity, higher = more binding, comparable within an allelic series)
HOXA2 [26]
  binding signal: 7.07 upbm affinity estimate (log intensity, higher = more binding, comparable within an allelic series)
HOXB9 [3]
  binding signal: 8.29 upbm affinity estimate (log intensity, higher = more binding, comparable within an allelic series)
ALX3 [21]
  binding signal: 7.63 upbm affinity estimate (log intensity, higher = more binding, comparable within an allelic series)
PAX4 [12]
  binding signal: 9.09 upbm affinity estimate (log intensity, higher = more binding, comparable within an allelic series)
HOXA2 [27]
  binding signal: 9.91 upbm affinity estimate (log intensity, higher = more binding, comparable within an allelic series)
PAX4 [13]
  binding signal: 8.99 upbm affinity estimate (log intensity, higher = more binding, comparable within an allelic series)
ALX3 [22]
  binding signal: 7.61 upbm affinity estimate (log intensity, higher = more binding, comparable within an allelic series)
PAX4 [14]
  binding signal: 8.97 upbm affinity estimate (log intensity, higher = more binding, comparable within an allelic series)
ALX3 [23]
  binding signal: 7.47 upbm affinity estimate (log intensity, higher = more binding, comparable within an allelic series)
HOXB9 [8]
  binding signal: 8.32 upbm affinity estimate (log intensity, higher = more binding, comparable within an allelic series)
ALX3 [24]
  binding signal: 7.5 upbm affinity estimate (log intensity, higher = more binding, comparable within an allelic series)
PAX4 [15]
  binding signal: 9.06 upbm affinity estimate (log intensity, higher = more binding, comparable within an allelic series)
HOXA2 [28]
  binding signal: 10.2 upbm affinity estimate (log intensity, higher = more binding, comparable within an allelic series)
ALX3 [25]
  binding signal: 7.61 upbm affinity estimate (log intensity, higher = more binding, comparable within an allelic series)
HOXA2 [29]
  binding signal: 7.21 upbm affinity estimate (log intensity, higher = more binding, comparable within an allelic series)
